# Screening data (PubChem)
# ST2 inh = IL1RL1 inhibition; inhibition, % for hits at 17 µM; AID 1259354; Q01638; AlphaLISA ST2-Fc/biotin-IL-33 interaction, 1 h; 78,000 tested, 2.3% active; in the data active = inhibition above about 30%
# Target sequence (Q01638 whole entry, looked up): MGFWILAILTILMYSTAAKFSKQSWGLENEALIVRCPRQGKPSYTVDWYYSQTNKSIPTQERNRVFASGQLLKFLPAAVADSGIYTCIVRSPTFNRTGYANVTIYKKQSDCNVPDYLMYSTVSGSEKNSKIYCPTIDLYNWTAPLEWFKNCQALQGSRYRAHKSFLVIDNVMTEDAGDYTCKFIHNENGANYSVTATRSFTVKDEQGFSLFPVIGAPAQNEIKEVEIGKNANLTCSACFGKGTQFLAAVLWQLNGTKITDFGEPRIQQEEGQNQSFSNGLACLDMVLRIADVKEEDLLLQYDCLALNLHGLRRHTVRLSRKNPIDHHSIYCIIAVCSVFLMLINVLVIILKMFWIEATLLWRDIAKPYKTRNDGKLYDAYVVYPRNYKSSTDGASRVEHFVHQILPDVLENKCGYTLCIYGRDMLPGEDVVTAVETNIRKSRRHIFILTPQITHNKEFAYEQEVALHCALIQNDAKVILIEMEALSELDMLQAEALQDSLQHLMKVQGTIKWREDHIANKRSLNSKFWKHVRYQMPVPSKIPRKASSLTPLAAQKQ
# * = called active by the depositor; i = inactive; ! = not active in a repeat. Many of the other results were omitted from the sample, so hits are more common in it than they were.
SMILES,ST2 inh
Cc1cccn2c(=O)c(C=NCCO)c(NCc3ccccc3)nc12,i
CCCCc1ccc(NC(=O)c2cnc3n(c2=O)CCS3)cc1,i
O=C1S/C(=C/c2ccccc2)C(=O)N1CNc1cccc(F)c1,i
CC(C)C(C(=O)Nc1ccccc1Br)N1C(=O)c2ccccc2C1=O (stereo not drawn),i
CCOC(=O)C1CCCN(C(=O)c2cn(Cc3ccccc3F)nn2)C1 (stereo not drawn),i
COc1ccc(OC)c(NS(=O)(=O)c2ccc(NS(=O)(=O)c3ccc(C)cc3)cc2)c1,i
CCc1ncc(C(=O)NC(C)Cc2ccncc2)cn1 (stereo not drawn),i
Cc1cccn2c(=O)c(C=NCc3ccccc3)c(NCCO)nc12,i
CCC#CCN1CCOc2c(O)cc(-c3nc(C)cnc3C)cc2C1,i
CCN(CC)c1ccc(N)c(C)c1,53%*
CCOc1ncccc1-c1cnn(CC(=O)NC)c1,i
COC1(C#CC(=O)c2ccc([N+](=O)[O-])cc2)CCCCC1,61%*
CCOC(=O)c1sc(Nc2nc3ccc(F)cc3s2)nc1C,i
Cn1c(=O)c2c(nc(SCC(=O)O)n2Cc2cc3c(cc2Cl)OCO3)n(C)c1=O,37%*
COc1ccc(C2C(C#N)=C(N)OC3=C2C(=O)CC(c2ccc(Cl)cc2)C3)cc1 (stereo not drawn),i
Cc1cccc(C(CC(=O)NC2CCCCC2)c2ccccc2)c1O (stereo not drawn),i
N#CSC(C#N)Cc1cccc([N+](=O)[O-])c1 (stereo not drawn),37%*
Cc1cccc2[nH]c(COCC(=O)N3CCCC3C(=O)N(C)C)nc12 (stereo not drawn),i
COc1ccc(-c2noc([C@@H]3Cc4nc[nH]c4CN3C(=O)Nc3ccc(C)cc3)n2)cc1,i
O=[N+]([O-])c1cccc(CN2CCSCC2)c1,i
CCOC(=O)c1c(C)n(-c2ccccc2)c2ccc(OC(=O)c3ccco3)cc12,i
Cc1nc(C(=O)Nc2ccc3c(c2)OCO3)cc2c1[nH]c1ccccc12,30%*
CCCS(=O)(=O)N1CCCC(C(=O)NCCN(C)C)C1 (stereo not drawn),i
CCOc1ccc(C(=O)N2CCN=C2SCc2cccnc2)cc1OCC,i
O=C(NCCCN1CCOCC1)c1cc(-c2ccncc2)nc2ccccc12,i
SMILES,ST2 inh
COc1ccc(C2CC(c3cccs3)=NN2C(=O)CSc2c[nH]c3ccccc23)cc1 (stereo not drawn),i
COc1cc(/C=C2\C=C(c3ccc(Cl)cc3)OC2=O)cc(Br)c1OC,i
COc1cc([N+](=O)[O-])cc2c(CCN)c(C(=O)O)[nH]c12,i
O=C(Cn1nc(-c2ccccc2)ccc1=O)NCc1cccnc1,i
N#C/C(=C/c1cn(Cc2ccc(Cl)cc2Cl)c2ccccc12)C(=O)NCC1CCCO1 (stereo not drawn),32%*
COc1ccc(OC)c(NS(=O)(=O)c2ccc(NS(=O)(=O)c3ccc(F)cc3)cc2)c1,i
CCOc1ccc(N2COc3ccc(OCC)cc3C2)cc1,i
COc1cccc(NC(=O)CSc2nnc(Cc3ccccc3)n2C)c1,40%*
CCOc1ccc(S(=O)(=O)N(CC(=O)Nc2cccc(OC)c2)c2ccccc2)cc1,i
COC(=O)c1c[nH]n2c(=O)c(Cc3cccc(C)c3)c(C)nc12,i
Cc1cccc(C2=N/C(=C\c3ccc(N(C)C)cc3)C(=O)O2)c1,39%*
O=C(O)Cc1ccc(-n2c(=O)[nH]c3ccsc3c2=O)cc1,i
C#CCSc1nc(C)c2cc(C)c(C)cc2n1,i
COc1ccc(Nc2nc3ccc(F)cc3s2)cc1,i
Cc1ccc(NC(=O)c2cc3ccccc3o2)cc1C,i
COC(=O)c1c(C)[nH]c(C(=O)CSc2cc(C)c3ccccc3n2)c1C,i
O=C1C(=O)N(CCCn2ccnc2)C(c2ccco2)C1=C(O)c1ccc(Cl)cc1 (stereo not drawn),i
COc1ccc2cc(-c3[nH]ncc3CNC(c3nc4ccc(C)cc4[nH]3)C(C)C)ccc2c1 (stereo not drawn),i
CCOc1ccc2nc(N3CCCC(N4CCN(c5nonc5C)CC4)CC3)nc(C)c2c1 (stereo not drawn),i
CCOc1ccc(CCNC(=O)Cn2nnc(-c3ccc(OC)cc3)n2)cc1OCC,i
Cc1ccc(S(=O)(=O)Nc2ccccc2-c2ccccc2)cc1,i
CCOC(=O)C1=C(C)Nc2nc(SCc3ccccc3)nn2C1c1ccc(OC)cc1OC (stereo not drawn),i
COc1ccc(-c2cc(NCc3cccnc3)nc3[nH]ccc23)cn1,i
CCOc1ccc(CNc2ccc3c(c2)ncn3C(C)(C)C)cc1,i
O=[N+]([O-])CC(SCCO)c1ccc(O)cc1 (stereo not drawn),i
SMILES,ST2 inh
Cc1nn2c(=O)/c(=C\c3ccc(Cl)cc3Cl)sc2nc1=O,i
COc1ccc(CNC(=O)C[C@@H]2CCNC[C@@H]2Cc2cc(-c3ccc(C(C)(C)C)cc3)on2)cc1,47%*
O=C(C[C@@H]1O[C@H](CNC(=O)Nc2ccc(F)cc2F)[C@@H](O)[C@H]1O)NCc1ccccc1,i
Cc1ccc2c(C)ccc(O)c2n1,31%*
COc1cccc(C(=O)Nc2c3c(nn2C(C)(C)C)CS(=O)C3)c1OC (stereo not drawn),i
CN(Cc1cnccn1)C(=O)CC1C(=O)NCCN1Cc1ccc(F)cc1Cl (stereo not drawn),i
O=C(c1ccc2c(c1)C1C=CCC1C(c1ccc([N+](=O)[O-])cc1)N2)N1CCCCCC1 (stereo not drawn),40%*
COc1ccc2cc3cc(C(=O)Nc4cccc(C#N)c4)sc3nc2c1,i
CC(=O)NC(c1ccc(Cl)cc1Cl)c1ccc2cccnc2c1O (stereo not drawn),i
O=[N+]([O-])c1cc(C=Nc2ccc(N3CCOCC3)cc2)ccc1Cl,48%*
O=C(CCCn1c(=O)[nH]c2ccc(Br)cc2c1=O)NCc1ccco1,i
CCc1ccc(C(=O)NC(C(=O)O)C(C)C)cc1 (stereo not drawn),i
COc1ccc(N=Cc2c(C)c(Cl)c(C)c([N+](=O)[O-])c2O)cc1OC,i
COc1ccc2nc(N=C(N)NC(=O)Nc3ccccc3)nc(C)c2c1,i
COc1cccc(-n2cc(C(=O)NCCC(=O)NC3CCCC(C)C3C)c3ccccc3c2=O)c1 (stereo not drawn),i
COCCCNc1nc2c(c(=O)n(C)c(=O)n2C)n1Cc1ccccc1F,i
O=C(CSc1cn(Cc2cccc(F)c2)c2ccccc12)Nc1nccs1,i
O=[N+]([O-])c1cccc(N=Cc2nc(-c3ccc(Br)cc3)oc2O)c1,i
CCN(CC)S(=O)(=O)c1cc(Br)c(C)cc1C,i
CCCCOC(=O)CSc1nnc(-c2ccccc2)c(=O)[nH]1,i
COc1ccc(N2C(=O)C3C4CCC(C4)C3C2=O)cc1OC (stereo not drawn),i
Cc1ccc(F)c(CN(CCC(N)=O)C(C)C)c1F,i
COc1ccc(C(C[N+](=O)[O-])Sc2ccccc2N)cc1 (stereo not drawn),32%*!
O=C1NC(=O)/C(=C\c2ccc(-c3cccc(C(=O)O)c3)o2)S1,i
COc1ccc2nc(SCCc3ccccc3)nc(C)c2c1,i
CCSc1nnc2c3ccccc3n(CC)c2n1,i
CC(=O)N1N=C(c2ccc(F)cc2)Cn2c1nc1c2c(=O)n(C)c(=O)n1C,55%*
c1ccc(N=c2scc(-c3ccccc3)n2Cc2cccnc2)cc1,41%*
COc1ccc(C2C(C(=O)OC3CCCCC3)=C(C)Nc3nnnn32)cc1Br (stereo not drawn),i
Cc1ccc(C)c(C(NC(=O)c2scnc2C)c2cccnc2)c1 (stereo not drawn),i
